Measured values reported in PubChem BioAssay (NCATS).
Results filed as inconclusive are left out. Entries that show only a call come without a potency. A number with no mark means an inactive call. Calls of active or inactive are those of the source. Calls come from the whole dose curve; as a rule, active = well fitted cell-killing curve with a large enough effect; inconclusive = small, poorly fitted or top-dose-only effect, or effect the other way; inactive = flat fitted curve, though single readings scatter. *1 amine or outer side, *2 acyl side, *3 side chain or, on linkers, in order; H or OH if unused. Where a SMILES comes first, the peptide text is derived from it. Bridges are numbered along the chain shown (N, C = ends). [ ]: non-standard residue; d: D form. The star is where a group is joined. pTerphenylCO(4''-OnC5H11) = CCCCCOc1ccc(-c2ccc(-c3ccc(C(=O)*)cc3)cc2)cc1; Orn(4R-OH,5R-OH) = O=C([C@H](C[C@@H](O)[C@@H](O)N[*:3])N[*:1])[*:2]; hTyr(3S-OH,4S-OH) = N[C@H](C(=O)O)[C@H](O)[C@@H](O)c1ccc(O)cc1; Pro(3S-OH,4S-Me) = C[C@H]1CN[C@H](C(=O)O)[C@H]1O; Hyp = O=C(O)[C@@H]1C[C@@H](O)CN1

Experiments:
Test in all cases: Primary qHTS to identify gynecologic anti-cancer compounds using libraries of approved drugs and bioactive compounds (AID 1345084); note: nearly all actives have a fitted effect of over 55% in size
Conditions in all cases: Gynecologic cancer cell panel viability, ATPlite luminescence, 48 h; series mostly up to 57.5 µM
[1] = system: PA-1
Method in brief: (§1)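 Cells, 1,000 per well, were allowed to settle for 16 h at 37 C before compound addition. Five concentrations were tested for 48 h, and viability was read by ATPlite luminescence after 15 min at room temperature.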

[2] = system: SKOV3
Method in brief: as §1

[3] = system: Tov-21-G
Method in brief: as §1

[4] = system: Tov112D
Method in brief: as §1
Potency is the fitted concentration of half-maximal effect.

O=C(NC1CCN(CCCCC2(C(=O)NCC(F)(F)F)c3ccccc3-c3ccccc32)CC1)c1ccccc1-c1ccc(C(F)(F)F)cc1
Potency [1]: 31.6 µM (active)

O=C(Nc1ccnc(NC(=O)C2CC2)c1)c1c(Cl)cccc1Cl
Potency [1]: 15.8 µM (active) | Potency [2]: inactive

C=C(C)C(=O)OC1CC2(C)OC(=CC2=O)C(=C)CC2OC(=O)C(=C)C12 (stereo not given)
Potency [1]: 7.94 µM (active) | Potency [2]: 10 µM (active) | Potency [3]: 4.47 µM (active)

C=CC(=O)Nc1ccc(CN2C(=O)N(c3cc(OC)cc(OC)c3)Cc3cnc(Nc4ccc(N5CCN(C)CC5)cc4)nc32)cc1
Potency [1]: inactive | Potency [2]: 15.8 µM (active)

NCCOc1cc(C(=O)Nc2cc(OCCN)c3ccccc3n2)nc(C(=O)Nc2cc(OCCN)c3ccccc3n2)c1
Potency [1]: 7.94 µM (active) | Potency [2]: 8.91 µM (active)

C=CS(=O)(=O)NC1CCN(C(=O)CNc2cc(I)c(Cl)cc2OC)CC1
Potency [1]: 10 µM (active) | Potency [2]: inactive

CC1(C)CC[C@]23CO[C@@]4(CCC5[C@@]6(C)CC[C@H](O[C@@H]7OC[C@H](O[C@@H]8O[C@H](CO)[C@@H](O)[C@H](O)[C@H]8O[C@@H]8OC[C@@H](O)[C@H](O)[C@H]8O)[C@H](O)[C@H]7O[C@@H]7O[C@H](CO)[C@@H](O)[C@H](O)[C@H]7O)[C@@](C)(CO)C6CC[C@@]5(C)[C@]4(C)C[C@H]2O)[C@@H]3C1 (stereo not given in full)
activity change, negative = cytotoxicity [1]: -25.5% [at 11.6 µM]

C=C1C(=O)O[C@@H]2C(OC(=O)/C(C)=C\C)/C(C)=C\C(=O)/C=C(\C)C[C@H](O)[C@@H]12 (stereo not given in full)
Potency [1]: 10 µM (active) | Potency [2]: inactive | Potency [3]: 10 µM (active)

CCNC(=O)Nc1ccc(-c2nc3c(c(N4CCOCC4C)n2)CCN(C2COC2)C3)cc1 (stereo not given)
Potency [1]: 2.24 µM (active)

CC1CCC/C=C/C(=O)c2c(O)cc(O)cc2CC(=O)O1 (stereo not given)
Potency [1]: 5.62 µM (active) | Potency [2]: 22.4 µM (active)

NC(=O)N1CCC(CC(=O)N2CCC(C3c4ncc(Br)cc4CCc4cc(Cl)cc(Br)c43)CC2)CC1 (stereo not given)
Potency [1]: inactive | Potency [2]: inactive | Potency [3]: inactive

Cc1cc(C(=O)Nc2cc(Oc3ccc4nc(NC(=O)C5CC5)cn4n3)ccc2C)n(C)n1
Potency [1]: inactive | Potency [2]: 10 µM (active)

COc1c(C)cnc(Cn2cc(C#CCC(C)(C)O)c3c(Cl)nc(N)nc32)c1C
Potency [1]: 0.282 µM (active) | Potency [2]: 0.251 µM (active)

CC12CCC(OC3OC(CO)C(O)C(O)C3OC3OC(CO)C(O)C(O)C3O)CC1CCC1C2CCC2(C)/C(=C3/COC(=O)C3)CCC12O (stereo not given)
Potency [1]: inactive | Potency [2]: inactive

OC1C=C2C3CN(Cc4cc5c(cc43)OCO5)C2CC1O (stereo not given)
Potency [1]: 14.1 µM (active)

Cc1ccc(C(C)C)c(O[C@@H]2O[C@H](CO)[C@@H](O)[C@H](O)[C@H]2O)c1
Potency [1]: inactive | Potency [2]: inactive | Potency [3]: inactive

CN1CCC(NC(=O)c2cc(-c3c(O)cc(O)cc3Oc3ccc([N+](=O)[O-])cc3)on2)CC1
Potency [1]: 0.794 µM (active) | Potency [2]: 1.58 µM (active) | Potency [3]: 0.562 µM (active)

CC(=O)OC1[C@H]2[C@@H](C[C@@H](C)[C@@H]3C=CC(=O)[C@@]13C)OC(=O)[C@@H]2C (stereo not given in full)
Potency [1]: 35.5 µM (active)

COc1ccc(S(=O)(=O)Nc2c(C)cc(C)cc2C)cc1
Potency [1]: inactive | Potency [2]: inactive | Potency [3]: inactive

CC(C)n1nc(C#Cc2ccccc2)c2c(N)ncnc21
Potency [1]: inactive

C=C(C)C1CC(O)C(C)C12CC(O)C1(C)OC1C2O (stereo not given)
Potency [1]: 8.91 µM (active) | Potency [2]: 7.94 µM (active)

NCC1CCN(c2nccc(-c3ccc4ccccc4c3)n2)CC1
Potency [1]: 14.1 µM (active) | Potency [2]: 22.4 µM (active)

CCOc1cc(C(C)(C)C)ccc1C1=NC(C)(c2ccc(Cl)cc2)C(C)(c2ccc(Cl)cc2)N1C(=O)N1CCN(CCCS(C)(=O)=O)CC1 (stereo not given)
Potency [1]: 6.31 µM (active) | Potency [2]: inactive | Potency [3]: 15.8 µM (active)

COc1cc2c(NC3CCN(C(C)C)CC3)nc(N3CCC(F)(F)CC3)nc2cc1OCCCN1CCCC1
Potency [1]: 22.4 µM (active)

COc1cccc(-c2cn(-c3ccc(CCN4CCC(O)CC4)cc3)c3ncnc(N)c23)c1
Potency [1]: 12.6 µM (active) | Potency [2]: 8.91 µM (active) | Potency [3]: 17.8 µM (active)

C=C1C(=O)OC2/C=C(\COC(C)=O)CC/C=C(\C=O)CC(OC(=O)C(C)CC)C12 (stereo not given)
Potency [1]: 11.2 µM (active)

Oc1ccc(-c2cnc3ccc(NCc4ccco4)nn23)cc1
Potency [1]: 28.2 µM (active) | Potency [2]: 14.1 µM (active)

O=C(NCC1(N2CCN(c3ccccc3)CC2)CCOCC1)c1cccnc1Sc1ccccc1
Potency [1]: inactive | Potency [2]: inactive | Potency [3]: inactive

CC(C)NC(=O)N1CC[C@H](N=C2Nc3cc(F)ccc3N(CC(F)F)c3ccc(Cl)cc32)C1
activity change, negative = cytotoxicity [1]: -24.1% [at 11.6 µM] | activity change, negative = cytotoxicity [2]: 18.3% [at 11.6 µM] | activity change, negative = cytotoxicity [3]: -31.2% [at 11.6 µM] | activity change, negative = cytotoxicity [4]: -4.53% [at 11.6 µM]

CCOc1ccc(-n2c(C(C)N(Cc3cccnc3)C(=O)Cc3ccc(F)c(C(F)(F)F)c3)nc3ncccc3c2=O)cc1 (stereo not given)
Potency [1]: inactive | Potency [2]: inactive | Potency [3]: inactive | Potency [4]: inactive

CCCc1cc(C)n(C)c(=O)c1CN(C)C(=O)c1cc(-c2ccc(N3CCN(C(C)C)CC3)nc2)cc2c1cnn2C(C)C
Potency [1]: inactive | Potency [2]: inactive | Potency [3]: inactive | Potency [4]: inactive

COc1ccc(CN2CCN(CCCSc3cc(C(C)(C)C)c(O)c(C(C)(C)C)c3)CC2)c(OC)c1OC
activity change, negative = cytotoxicity [1]: 1.3% [at 11.6 µM] | activity change, negative = cytotoxicity [2]: 17.3% [at 11.6 µM] | activity change, negative = cytotoxicity [3]: 7.27% [at 11.6 µM] | activity change, negative = cytotoxicity [4]: 2.48% [at 11.6 µM]

C=C(C(=O)OC[C@H]1O[C@@H](OC(=O)/C=C/c2ccccc2)[C@H](O)[C@@H](O)[C@@H]1O)C(O)CO (stereo not given in full)
Potency [1]: inactive | Potency [2]: inactive | Potency [3]: inactive | Potency [4]: inactive

Cn1ncc(Cl)c1-c1cc(C(=O)N[C@H](CN)Cc2cccc(F)c2)sc1Cl
Potency [1]: 25.1 µM (active) | Potency [2]: 14.1 µM (active) | Potency [3]: 1.58 µM (active)

CCC(C)c1ccc(NC(=O)Cn2cnc3c2c(=O)n(C)c(=O)n3C)cc1 (stereo not given)
Potency [1]: inactive | Potency [2]: inactive | Potency [3]: inactive | Potency [4]: inactive

O=C(Nc1cnc(Cl)nc1)c1ccc(F)c(F)c1
Potency [1]: inactive | Potency [2]: inactive | Potency [3]: inactive | Potency [4]: inactive

O=C(NCCN1CCN(c2cccc3c2OCCO3)CC1)c1ccc(F)cc1
Potency [1]: inactive | Potency [2]: inactive | Potency [3]: inactive | Potency [4]: inactive

C[C@@H]1C[C@H](C)CN(CCC(=O)Nc2ccc(Br)cc2)C1
Potency [1]: inactive | Potency [2]: inactive | Potency [3]: inactive

Cn1ncnc1[C@H]1c2n[nH]c(=O)c3cc(F)cc(c23)N[C@@H]1c1ccc(F)cc1
Potency [1]: 1 µM (active) | Potency [2]: inactive | Potency [3]: inactive

CN(C)CCOc1cc(NS(=O)(=O)c2c(Cl)cc(C(F)(F)F)cc2Cl)ccc1Cl
Potency [1]: inactive | Potency [2]: inactive | Potency [3]: inactive | Potency [4]: inactive

NS(=O)(=O)c1ccc(NC(=O)Nc2ccc(F)cc2)cc1
Potency [1]: inactive | Potency [2]: inactive | Potency [3]: inactive | Potency [4]: inactive

C=CC(C)(O)CC/C=C(/C)COC(=O)C(C)C1CCC(C)(C=C)O1 (stereo not given)
Potency [1]: inactive | Potency [2]: inactive | Potency [3]: inactive

O=C(N[C@H](Cc1cscn1)C(=O)N[C@@H](CC1CCCCC1)[C@@H](O)[C@@H](O)C1CC1)c1nc2ccccc2[nH]1
Potency [1]: inactive | Potency [2]: inactive | Potency [3]: inactive | Potency [4]: inactive

COc1cc2ncnc(Oc3ccc(CC(=O)Nc4cnn(C(C)C)c4)cc3)c2cc1OC
Potency [1]: inactive | Potency [2]: inactive | Potency [3]: inactive | Potency [4]: inactive

C=C1C(=O)OC2/C=C(\CO)CC/C=C(\C=O)C(O)C(OC(=O)C(C)CC)C12 (stereo not given)
Potency [1]: inactive | Potency [2]: inactive | Potency [3]: inactive | Potency [4]: inactive

O=C(NC[C@H](O)CN1CCc2ccccc2C1)c1ccnc(NC2CCC2)c1
Potency [1]: inactive | Potency [2]: inactive | Potency [3]: inactive | Potency [4]: inactive

C[C@@]12C(=O)N(c3ccc(C(=O)Nc4cccc5cccnc45)cc3)C(=O)[C@@H]1[C@@H]1C=C[C@H]2C1
Potency [1]: inactive | Potency [2]: inactive | Potency [3]: inactive

CCC(C)C(=O)Oc1cc(C)ccc1C1(COC(=O)C(C)C)CO1 (stereo not given)
Potency [1]: inactive | Potency [2]: inactive | Potency [3]: inactive | Potency [4]: inactive

COc1cc(N2CCC(N3CCN(C)CC3)CC2)ccc1Nc1ncc(Cl)c(Nc2ccccc2P(C)(C)=O)n1
Potency [1]: 11.2 µM (active) | Potency [2]: 8.91 µM (active) | Potency [3]: 7.08 µM (active)

COc1ccc(CCO[C@@H]2O[C@H](CO[C@H]3OC[C@](O)(CO)[C@H]3O)[C@@H](OC(=O)/C=C/c3ccc(O)c(O)c3)[C@H](O[C@@H]3O[C@@H](C)[C@H](O)[C@@H](O)[C@H]3O)[C@H]2O)cc1OC
Potency [1]: inactive | Potency [2]: inactive | Potency [3]: inactive | Potency [4]: inactive

C[C@@H](N[C@H]1CCCC[C@@H]1NC(=O)c1ccc(Cl)cc1)c1cccc2ccccc12
Potency [1]: inactive | Potency [2]: 31.6 µM (active) | Potency [3]: inactive

Cc1cccc(-c2[nH]ncc2-c2ccc(F)c(-c3cnn(CCO)c3)c2)n1
Potency [1]: inactive | Potency [2]: inactive | Potency [3]: inactive | Potency [4]: inactive

Cc1cc2c(F)c(Oc3ncnn4cc(OCC(C)OC(=O)C(C)N)c(C)c34)ccc2[nH]1 (stereo not given)
Potency [1]: inactive | Potency [2]: inactive | Potency [3]: inactive

COc1ccccc1N1CCN(c2ncnc3n[nH]c(Br)c23)CC1
Potency [1]: inactive | Potency [2]: inactive | Potency [3]: inactive | Potency [4]: inactive

CC[N+]1(C/C2=C/CCCCCC2)CCC(NC(=O)C2c3cc(Cl)ccc3Oc3ccc(Cl)cc32)CC1 (stereo not given)
Potency [1]: inactive | Potency [2]: inactive | Potency [3]: inactive | Potency [4]: inactive

N#Cc1ccc2ncnc(NCCc3ccccc3)c2c1
Potency [1]: inactive | Potency [2]: inactive | Potency [3]: inactive | Potency [4]: inactive

CCCCCOc1ccc(-c2ccc(-c3ccc(C(=O)N[C@H]4C[C@@H](O)[C@@H](O)NC(=O)[C@@H]5[C@@H](O)[C@@H](C)CN5C(=O)[C@H]([C@@H](C)O)NC(=O)[C@H]([C@H](O)[C@@H](O)c5ccc(O)cc5)NC(=O)[C@@H]5C[C@@H](O)CN5C(=O)[C@H]([C@@H](C)O)NC4=O)cc3)cc2)cc1 ({pTerphenylCO(4''-OnC5H11)}-[Orn(4R-OH,5R-OH)]T[Hyp][hTyr(3S-OH,4S-OH)]T[Pro(3S-OH,4S-Me)]; lactam 1-C)
Potency [1]: inactive | Potency [2]: inactive | Potency [3]: inactive | Potency [4]: inactive
